Assay results published in publication PMC12136788.
Whole data set: some 24,000 sequences, median “enrichment r” near 0.99, cut for the highest 2% near 3.7. This is one part of a sample in which the highest values are shown more often than they occur.

T1: UNK ZnF1-3 (human, UniProt Q9C0B0 31-174)
T1 sequence: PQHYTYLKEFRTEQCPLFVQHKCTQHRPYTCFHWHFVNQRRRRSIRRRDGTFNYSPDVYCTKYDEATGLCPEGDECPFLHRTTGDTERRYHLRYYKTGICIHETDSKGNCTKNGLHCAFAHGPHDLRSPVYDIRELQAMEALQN

B1: chr2:179515052:179515053:+_ENSMUSG00000000305_ENSMUST00000000314|mus_hu|FALSE|FALSE (ssRNA)
RNA: GGGAGUUCUACAGUCCGACGAUCGCUGUCCCAUGCAGUCACCGUGAACGCCACCUGCUCGGAGGGGACCUGCAGCUCCCGGGUGGCGAAGACUGUCCCAUCUGCCCCAACUUUGAAGUCCAUGCUGUUGGUCUCAUAUUGUGUCAACAGAGGAUUGAGCAUCA
B2: chr7:7676484:7676485:-_ENSG00000106399_ENST00000223129|hu_mus|FALSE|FALSE (ssRNA)
RNA: GGGAGUUCUACAGUCCGACGAUCAAGUAUCACUUUUAAAAAAAGUUUAUAAAAAGGCUUAGUUGUAAACUGUCAUAAUAGAUUUACAAAAAAAUAUAUAUAUAUAAAAGAACAAAUUAAAUAUUAGAAAUUAUAGGAGUCGCUCAACAGAGGAUUGAGCAUCA
B3: chr6:13577978:13577979:-_ENSMUSG00000042742_ENSMUST00000045235|mus_hu|FALSE|FALSE (ssRNA)
RNA: GGGAGUUCUACAGUCCGACGAUCAAAAAGAAUUAUCACCAAUUACAAAAAGUUCAGUAAAUAUUGGAUCAUCAGACAAAAAAGGAACAUAAAAUGACUUUCUGUAACAUCACAAUUUUAGUUAGAAAAAAGAAAAAGAUAAGUCAACAGAGGAUUGAGCAUCA
B4: 13037762_13037882_4555_3pUTR_ENSMUSG00000029571_ENSMUST00000031556|mouse|control|control (ssRNA)
RNA: GGGAGUUCUACAGUCCGACGAUCUAAAAGGUACUCCUAUUUUAAAAACAUAUGAAUGAAACUAUCUUCUAAAAUAAGACGCAAUGUGUUAACAACCAGUUGAUUUAAGCACUUUAAAAGGCAGAAUGGAAAAGUCGGCACACCCAACAGAGGAUUGAGCAUCA
B5: chr19:15271055:15271056:-_ENSG00000074181_ENST00000263388|hu_mus|FALSE|FALSE (ssRNA)
RNA: GGGAGUUCUACAGUCCGACGAUCAUAUAUAUUUUGUAAAAAAUAAUAAUAAUAAUAAGUUUGUUUAAAUGAAUUUGUCUCUAUACAAAAUGUAAAAAAGAAAAAAAUAAUAACUCACUCUUGUCAGAGUGUGAGACAAUGAGACAACAGAGGAUUGAGCAUCA
B6: chr11:99246628:99246629:-_ENSMUSG00000019761_ENSMUST00000103131|mus_mus|FALSE|FALSE (ssRNA)
RNA: GGGAGUUCUACAGUCCGACGAUCAUAGUUUGCAUCAGUAAGAAAGUUUAUUGAAAUUUAUUAGUAAAUGAGAAAUUAAUAAGUAAGUGAGAAAGUUUUCUUCUUUUUUCUCCACAAAAGAACACUUUCUGAUAGAUGAAAAGACAACAGAGGAUUGAGCAUCA
B7: chr3:169711627:169711628:+_ENSG00000008952_ENST00000337002|hu_hu|motif|central (ssRNA)
RNA: GGGAGUUCUACAGUCCGACGAUCUAAAAACAUACCCUUACAUGGUCUUAAUUUUAUGAAUUUAAGUGUUGAGAAAUAUCGGAAUAAUAAGUAACAAUUAAAAUAAAAUGUUUUAUUUGUAAAUUAUGUACAGAAUACACUUUACAACAGAGGAUUGAGCAUCA
B8: chr4:95690885:95690886:+_ENSMUSG00000028572_ENSMUST00000156910|mus_mus|mus_mus_mus_hu_False|8_78 (ssRNA)
RNA: GGGAGUUCUACAGUCCGACGAUCUUUAGAAAAUGUUAAAUACCAUGCUAAAAUAUUGUAAUUUUAAUAUUUUAUUUUACCAGAAGUCACAGGCAAGCAGACACUACAAGAAUAUAUGAAAAUGAAACAACAGUGUAUAACUGUCAACAGAGGAUUGAGCAUCA
B9: chr11:31834330:31834331:+_ENSMUSG00000020300_ENSMUST00000109412|mus_mus|FALSE|FALSE (ssRNA)
RNA: GGGAGUUCUACAGUCCGACGAUCAUAAAGUUCAGAGUAAUAGAUAAUCAUUGUUUAUGCCCUGUAAAGAAGUGGAACCAAAUCAUCUGUAAACACGCUUGUCACACAAUCACAAGUAAAUAUUAGCAGAAUAACAAUUUCUUACAACAGAGGAUUGAGCAUCA
B10: chr1:90180492:90180493:+_ENSG00000171488_ENST00000370454|hu_hu|motif|central (ssRNA)
RNA: GGGAGUUCUACAGUCCGACGAUCUUUCAUUUGCUCCCGGACGUCAGAAGGCAGAGUUUCAAACAGAGCAUCUUCGGCAACGGAACCAGCUCGCUUCAGAGCCCGACAGUCACCCAGUUCAGGAGGGAGGAUUUCAAAGUGAUUCAACAGAGGAUUGAGCAUCA
B11: chr1:39494447:39494448:+_ENSG00000168653_ENST00000372967|hu_mus|hu_hu_hu_mus_False|38_58 (ssRNA)
RNA: GGGAGUUCUACAGUCCGACGAUCGCACCGAGCGGCGUUCUUAUAGGGCUGUUCUGCGCUUAGGAACAUAAAGUGCCGAUCUAUGUUGAUGCCCAGCCUUUUCUGGAUGUCAAGGAAAGGCAUGGCUCUGCAGUGCCCUUGUCACAACAGAGGAUUGAGCAUCA
B12: 131003253_131003911_1761_CDS_ENSMUSG00000068267_ENSMUST00000089510|mouse|control|control (ssRNA)
RNA: GGGAGUUCUACAGUCCGACGAUCCAAGGGCCAAAGACUGGGCCAGAGAAAGGGAUCUGGGGAGGUGGAAAGCAGGCAGAGGCAGGCUCGGUUCUUCCUAGUCACGUGGACCAGAUCGUGUUCCAAAUGAAGGAUGUGACUCUGCAACAGAGGAUUGAGCAUCA
B13: chr7:7679991:7679992:-_ENSG00000106399_ENST00000396682|hu_hu|hu_hu_hu_mus_False|48_58 (ssRNA)
RNA: GGGAGUUCUACAGUCCGACGAUCUGGGAUGAAUCUUUUCCAGCUUCCCCACGAAGCACACGGGCCGGUCGAUAUACUGAGCUAGCAUGCCGGCGUUGACGCGCGCUUUGGGGAGCUGCAUUAUGUCCUCCAUGAUUCUGCCGCCAACAGAGGAUUGAGCAUCA
B14: chr7:75932113:75932114:+_ENSG00000106211_ENST00000248553|hu_hu|hu_hu_hu_mus_False|38_78 (ssRNA)
RNA: GGGAGUUCUACAGUCCGACGAUCCUGCGACCACUCAUCGGGCAACCGGGGCACCCCGAAGGCCUGGUCGAAGAGGCGGCUGUGUGCAGGGUACCAGCGGAAGGGGUGUUCCCAGCUCGGGCUCCGCAGCAGCGAGAAGGGCACCAACAGAGGAUUGAGCAUCA

Biological target: T1, UNK ZnF1-3
Assay: nsRBNS (natural sequence RNA bind-n-seq); RBNS binding buffer (assumed for nsRBNS): 25 mM Tris pH 7.5, 150 mM KCl, 3 mM MgCl2, 0.01% Triton X-100, 500 ug/ml BSA, 20 U/ml SUPERase-In, 4 C; UNK is unkempt and MSI1 is Musashi-1; names of the RNAs are library labels; protein concentration not given here; high values mean tight binding

Binder	binding signal
B1	0.755 enrichment R
B2	21.9 enrichment R
B3	3.59 enrichment R
B4	1.37 enrichment R
B5	4.58 enrichment R
B6	19.7 enrichment R
B7	5.94 enrichment R
B8	1.97 enrichment R
B9	0.945 enrichment R
B10	3.35 enrichment R
B11	0.477 enrichment R
B12	1.29 enrichment R
B13	0.406 enrichment R
B14	0.969 enrichment R
